# According to PubChem BioAssay (EPA / NIEHS):
# Active and inactive are the calls of the source. Rule for the calls: active = hit-call score of the fitted dose curve at least 0.9, where 1 is the maximum; inactive = score below 0.9.
# Assay: ATG_TA_CIS: Attagene CIS-FACTORIAL HepG2 Assay for human TA Basal Promoter (AID 2282964)
# Details: HepG2 Attagene CIS-factorial TA basal promoter reporter; actives raise or lower the signal
# Procedure, shortened: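 Read-out: fluorescent reporter-transcript fragments resolved by capillary electrophoresis after RT-PCR and HpaI digestion. Source: HepG2 cells carrying transiently transfected multi-reporter cis constructs, treated 24 h. Endpoint fitted bidirectionally relative to DMSO.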
Compound,outcome,AC50
Nc1nc(N)c2nc(CNc3ccc(C(=O)N[C@@H](CCC(=O)O)C(=O)O)cc3)cnc2n1,inactive,
COc1cc(S(=O)(=O)O)c(C)cc1N=Nc1c(O)ccc2cc(S(=O)(=O)O)ccc12,inactive,
CN1CCN(Cc2cc(-c3ccc4[nH]c(=O)oc4c3)co2)[C@@H](c2ccc(F)cc2)C1,,33 µM (active)
FC(F)(F)C(F)(F)C(F)(F)C(F)(F)C(F)(F)C(F)(F)CCI,inactive,
Cc1nc(C)nc(N2C[C@@H](C)N(c3ccnc([C@@H](C)O)n3)[C@@H](C)C2)n1,inactive,
NS(=O)(=O)c1cc2c(cc1Cl)NCNS2(=O)=O,inactive,
Cc1c(C(=O)O)c(O)cc2c1C(=O)c1c(O)c([C@@H]3O[C@H](CO)[C@@H](O)[C@H](O)[C@H]3O)c(O)c(O)c1C2=O,inactive,
Cc1cc(NC(=O)C(=O)O)cc(C)c1Oc1ccc(O)c2c1CCC2,inactive,
O=C(O)Cc1ccccc1Nc1c(Cl)cccc1Cl,inactive,
O=c1[nH]cc(F)c(=O)[nH]1,inactive,
